# Hit rate of the full screen: of about 99,000 compounds, about 390 (0.39%) were called active. The sample as a whole holds a higher share of actives than the screen did. Values without a mark were called inactive. Rule as the data show it: active = TR-FRET ratio above about 2000; inactive = the rest.
# Experiment: TR-FRET detection interference compounds, artefact control for PPARgamma SRC-3 recruitment agonists, biochemical, TR-FRET ratio (AID 1048)
# Settings: TR-FRET artefact counter-screen, PPARgamma/SRC-3 format; at 8 µM; active compounds read high
row,SMILES,TR-FRET ratio
1,Cc1cccc(-n2c(O)c(/C=N/N3CCOCC3)c(=O)[nH]c2=S)c1,1680
2,O=C(CCNS(=O)(=O)c1ccccc1)Nc1ccc(Cl)cc1C(=O)c1ccccc1,1450
3,O=C(Cc1ccccc1)N1CCN(C2CCCCCC2)CC1,1380
4,COc1cc(-n2c(=S)[nH]c3ccc(C)cc3c2=O)c(Cl)cc1Cl,2500 (active)
5,Cc1ccccc1N1C(=O)NC(=O)/C(=C\c2cc(C)n(C)c2C)C1=O,1530

# Reference: PubChem BioAssay AID1048 (The Scripps Research Institute Molecular Screening Center, 2008)
